In the supplement of paper PMC6953052:
Over roughly 1,700 compounds, “fraction of GFP-LC3-positive cells (≥5 vesicles/cell)” has its median near 0.058; the highest 2% begin near 0.59. Shown is part of a subset that was picked to be rich in the highest values.

system: CbCln3 +/+ GFP-LC3 cerebellar neuronal cells; experiment: fraction of GFP-LC3-positive cells (≥5 vesicles/cell); higher = more autophagosome accumulation
In short: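 Compound (~50 nL in DMSO) was pin-transferred in duplicate onto wild-type or mutant CbCln3 cerebellar cells stably expressing GFP-LC3, seeded at 2 × 10^3/well in 384-well plates, for 24 h at 33 °C. After fixation in 3.2% PFA, three fields per well were imaged at 10×. The value reported is the duplicate average of the fraction of cells meeting a vesicle-count threshold, with CellProfiler counting GFP-LC3 vesicles per cell and out-of-focus images excluded. Cells met the threshold at 5 or more vesicles.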

Compound	fraction of GFP-LC3-positive cells
Clc1ccc(C(Cn2ccnc2)OCc2csc3c(Cl)cccc23)c(Cl)c1.O=[N+]([O-])O (stereo not drawn) [Sertaconazole nitrate]	0.0474
O=C(O)c1cc(N(Cc2ccccc2O)Cc2cc(O)ccc2O)ccc1O [Lavendustin A]	0.0834
O=C(O)c1cc(N(Cc2ccccc2O)Cc2cc(O)ccc2O)ccc1O	0.0412
CCCCNc1c(C(=O)OCC)c(C)nc2c1cnn2CC.Cl [Tracazolate hydrochloride]	0.0505
Cc1c(OCC(F)(F)F)ccnc1CS(=O)c1nc2ccccc2[nH]1 (stereo not drawn) [Lansoprazole]	0.0343
COC1=CC(=O)C[C@@H](C)[C@]12Oc1c(Cl)c(OC)cc(OC)c1C2=O [Griseofulvin]	0.172
Cc1ncc(C[n+]2csc(CCO)c2C)c(N)n1.Cl.[Cl-] [Thiamine hydrochloride]	0.0725
CC[C@H](C)C(=O)O[C@H]1C[C@@H](C)C=C2C=C[C@H](C)[C@H](CC[C@@H]3C[C@@H](O)CC(=O)O3)[C@H]21 [Mevinolin (lovastatin)]	0.203
CC(C)(Oc1ccc(C2CC2(Cl)Cl)cc1)C(=O)O (stereo not drawn) [Ciprofibrate]	0.0359
CCN(CC)C(=O)N1CCN(C)CC1.O=C(O)CC(O)(CC(=O)O)C(=O)O [Diethylcarbamazine citrate]	0.0418
CC(=O)O[C@H]1C(=O)[C@@]2(C)[C@H]([C@H](OC(=O)c3ccccc3)[C@]3(O)C[C@H](OC(=O)[C@H](O)[C@@H](NC(=O)c4ccccc4)c4ccccc4)C(C)=C1C3(C)C)[C@]1(OC(C)=O)CO[C@@H]1C[C@@H]2O [Paclitaxel]	0.642
CC(=O)O[C@H]1C(=O)[C@@]2(C)C([C@H](OC(=O)c3ccccc3)[C@]3(O)C[C@H](OC(=O)[C@H](O)[C@@H](NC(=O)c4ccccc4)c4ccccc4)C(C)=C1C3(C)C)[C@]1(OC(C)=O)CO[C@@H]1C[C@@H]2O (stereo partly drawn) [taxol =paclitaxel]	0.536
CS(=O)c1ccc(-c2nc(-c3ccc(F)cc3)c(-c3ccncc3)[nH]2)cc1 (stereo not drawn)	0.023
Cc1cnc(C(=O)NCCc2ccc(S(=O)(=O)NC(=O)NC3CCCCC3)cc2)cn1 [Glipizide]	0.057
CCOC(=O)n1ccn(C)c1=S [Carbimazole]	0.0518
N=C(N)NCC1COC2(CCCCC2)O1.N=C(N)NCC1COC2(CCCCC2)O1.O=S(=O)(O)O (stereo not drawn) [Guanadrel sulfate]	0.041
CC/C=C/C/C=C/C/C=C/CCCCCCCCCC(=O)O [Eicosatrienoic acid (20:3 N-3)]	0.0456
CCCCC/C=C/C/C=C/CCCCCCCCCCCC(=O)O [13(Z),16(Z)-Docosadienoic acid]	0.0709
